Bioassay records as filed in PubChem BioAssay.
eIF4H FP inh: inhibitors of RNA binding by human eIF4H; Q15056; eIF4H fluorescence polarization binding assay; inhibition, % at 35 µM; actives 0.94% (n = 290,000); AID 2012;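 note: calls also rest on retests at 20 µM and on dose response follow-up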
PABP1 MLLE inh: blocks PAM2 peptide binding to the PABP1 MLLE domain. GST-MLLE / FITC-PAM2 fluorescence polarization. AID 588489. actives 0.36% (n = 360,000). inhibition, % at 20 µM; in the data active = inhibition above about 35%, passing the limit was not always enough;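 note: plate controls were DMSO wells with GST-MLLE for no effect and wells lacking GST-MLLE protein for full effect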
PERK inhibitor: blocks human PERK kinase. actives 0.17% (n = 220,000). CHO PERK-DD fusion, SEAP luminescence translation reporter. inhibition, % at 5.6 µM;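 active = inhibition above the mean inhibition of all tested compounds plus 3 SD, set separately per screening campaign, cut at about 2.9% in these data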;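 note: PERK kinase domain activated by AP20187 dimerizer at 100 nM; 0% = DMSO with dimerizer and 100% = rapamycin at 8.4 µM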
eIF4E 4G PPI: blocks eIF4E binding to eIF4G; inhibition, % at 21.7 µM; actives 0.37% (n = 220,000); TR-FRET eIF4E-eIF4GI(517-606) binding, 2 h; AID 782;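 active = inhibition above about 30%, limit read from the data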;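 note: 0% = full FRET control wells and 100% = background wells lacking eIF4GI fragment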
PABP FP inh: PABP-poly(A) binding inhibition; PABP-poly(A) RNA binding, fluorescence polarization; inhibition, % at 35 µM; actives 1% (n = 290,000);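 note: calls also rest on retests at 20 µM and on dose response follow-up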
An asterisk follows results filed as active; . = no result given. A selection follows. Unless noted, the rule behind the calls is not given here.

SMILES	eIF4H FP inh	PABP1 MLLE inh	PERK inhibitor	eIF4E 4G PPI	PABP FP inh
Cc1c(Cl)cnc(NC(=O)COC(=O)/C=C/c2ccco2)c1Cl	.	-23	.	.	.
O=C1CN(C(=O)COC(=O)COc2ccccc2)c2ccccc2N1	.	8	.	.	.
COc1ccc(C(C)N2CC34C=CC(O3)C(C(=O)O)C4C2=O)cc1 (stereo not drawn)	-4	17	2	3	-7
N#Cc1cccc(NC(=O)CSc2sc3c(O)cc(=O)[nH]c3c2C#N)c1	27	-10	.	.	18
Cc1cc(C)cc(NC(=O)N2c3ccccc3NC(=O)CC2C)c1 (stereo not drawn)	-10	8	1	0	8
